For eight compounds, growth results are on record in PubChem BioAssay (NCI).

This is part of a sample that, as a whole, favours compounds with a hit. Of some 83,000 tested, about 20% had one in any assay.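 Cells were grown in 96-well plates and exposed to the test compound at a single concentration for 48 hours; results are reported as percent growth, with values below 10 considered active.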 Values without a mark were called inactive. Activity calls are given as the source filed them.

Among the test systems are DU-145 prostate; K-562 leukemia; MALME-3M melanoma; MDA-MB-231 breast; RXF 393 renal; SF-268 CNS; SF-295 CNS; UACC-257 melanoma; M14 melanoma; HCT-15 colon; HT29 colon; SNB-75 CNS; SNB-19 CNS; U251 CNS; PC-3 prostate; SK-MEL-5 melanoma; UACC-62 melanoma; LOX IMVI melanoma; SK-MEL-28 melanoma.
Test in all cases: NCI-60 one-dose screen, 48 h (100 = growth as untreated, 0 = no growth, -100 = all killed)
Common to all, as to conditions: 10 µM unless noted

On to `COc1cnc2c(c1)C(=O)c1c-2n(CCCN2CCN(C)CC2)c(=O)c2cc([N+](=O)[O-])ccc12`, for which the growth was -42.5% (active) with DU-145 prostate; -50.8% (active) in the assay with K-562 leukemia; -72.9% (active) with MALME-3M melanoma; -72.3% (active) in the assay on MDA-MB-231 breast; 84.2% in the assay with RXF 393 renal; -60.7% (active) in the assay on SF-268 CNS. For the same compound, the growth is -80.8% (active) with SF-295 CNS; -37.6% (active) in the assay on UACC-257 melanoma; -85.2% (active) with M14 melanoma; -61.2% (active) with HCT-15 colon; -79.4% (active) in the assay with HT29 colon; -93.2% (active) in the assay with SNB-75 CNS. Besides, the growth is -20.6% (active) with SNB-19 CNS; -81.2% (active) with U251 CNS; 4.16% (active) in the assay on PC-3 prostate; -97.5% (active) with SK-MEL-5 melanoma; -77.9% (active) in the assay on UACC-62 melanoma; -90.7% (active) in the assay on LOX IMVI melanoma. Moreover, the growth in the assay with SK-MEL-28 melanoma is -80.6% (active).

`O=C1c2cc3c(cc2-c2c1c1cc(Cl)c(Cl)cc1c(=O)n2C[C@H](O)CO)OCO3`: the growth with DU-145 prostate is -14.6% (active); in the assay on K-562 leukemia, 7.53% (active); in the assay on MALME-3M melanoma, -37.4% (active); with MDA-MB-231 breast, 0.134% (active); in the assay with RXF 393 renal, -69% (active); in the assay with SF-268 CNS, -2.79% (active). Besides, the growth in the assay on SF-295 CNS is -47% (active); in the assay with UACC-257 melanoma it was -52.9% (active); in the assay with M14 melanoma, -16.3% (active); in the assay on HCT-15 colon, 1.28% (active); with HT29 colon, -38.8% (active); with SNB-75 CNS, -31.4% (active). In addition, the growth was -6.61% (active) in the assay on SNB-19 CNS; -63.4% (active) in the assay with U251 CNS; 5.35% (active) in the assay on PC-3 prostate; -84.8% (active) in the assay on SK-MEL-5 melanoma; -66.8% (active) with UACC-62 melanoma; -70.9% (active) in the assay with LOX IMVI melanoma. Moreover, in the assay with SK-MEL-28 melanoma, the growth is 0.507% (active).

For the compound `CC(=O)C1=C(O)C=C2Oc3c(C(=O)/C=C/c4cc(C(F)(F)F)cc(C(F)(F)F)c4)c(O)c(C)c(O)c3[C@]2(C)C1=O`, the growth in the assay on DU-145 prostate was -71.4% (active); in the assay on K-562 leukemia, -20.7% (active); in the assay on MALME-3M melanoma it was -65.6% (active); with MDA-MB-231 breast it was -38.8% (active); with RXF 393 renal, -48.6% (active); in the assay on SF-268 CNS, -18.1% (active). Besides, the growth was -17.4% (active) with SF-295 CNS; -51.4% (active) in the assay on UACC-257 melanoma; -59.1% (active) in the assay with M14 melanoma; -73% (active) with HCT-15 colon; -42.4% (active) with HT29 colon; -28.3% (active) in the assay with SNB-75 CNS. Besides, the growth with SNB-19 CNS is -17.5% (active); with U251 CNS it was -48.1% (active); in the assay with PC-3 prostate, -8.91% (active); in the assay with SK-MEL-5 melanoma, -93.9% (active); with UACC-62 melanoma it was -64.8% (active); in the assay on LOX IMVI melanoma, -85.4% (active). For the same compound, in the assay with SK-MEL-28 melanoma, the growth is -72.4% (active).

`COc1ccc2nc3cc(Cl)ccc3c(N3CCN(c4nccc(Nc5ccc(Cl)cc5)n4)CC3)c2c1`: the growth is 75.5% in the assay with DU-145 prostate; 10.8% in the assay with K-562 leukemia; 120% in the assay with MALME-3M melanoma; 60.3% in the assay on MDA-MB-231 breast; 53.1% with RXF 393 renal; 53.7% with SF-268 CNS. The growth with SF-295 CNS is 84.1%; in the assay on UACC-257 melanoma it was 88.7%; in the assay with M14 melanoma it was 43.4%; in the assay on HCT-15 colon, 56.5%; in the assay on HT29 colon, 69.7%; in the assay on SNB-75 CNS it was 51.4%. Also, the growth is 92% in the assay with SNB-19 CNS; 62.1% with U251 CNS; 40.3% in the assay on PC-3 prostate; 86.7% in the assay with SK-MEL-5 melanoma; 81.6% in the assay on UACC-62 melanoma; 61.9% in the assay with LOX IMVI melanoma. For the same compound, in the assay with SK-MEL-28 melanoma, the growth was 81.8%.

As for `Cc1ccccc1CCO`, the growth is 111% in the assay on DU-145 prostate; 114% with K-562 leukemia; 92.5% with MALME-3M melanoma; 110% with MDA-MB-231 breast; 104% in the assay with RXF 393 renal; 101% in the assay with SF-268 CNS. For the same compound, the growth with SF-295 CNS was 99.6%; with UACC-257 melanoma it was 89.4%; in the assay with M14 melanoma it was 98.3%; in the assay on HCT-15 colon, 99.8%; in the assay on HT29 colon it was 76.4%; in the assay on SNB-75 CNS, 102%. In addition, the growth in the assay with SNB-19 CNS is 108%; in the assay on U251 CNS, 98.6%; in the assay on PC-3 prostate, 97.6%; in the assay with SK-MEL-5 melanoma, 102%; in the assay with UACC-62 melanoma it was 108%; in the assay on LOX IMVI melanoma, 103%. The growth in the assay with SK-MEL-28 melanoma is 99.9%.

For the compound `O=C1c2ccccc2-c2nccc3cc(Cl)nc1c23`, the growth was 37.3% in the assay on DU-145 prostate; -6.02% (active) in the assay on K-562 leukemia; -65.6% (active) in the assay with MALME-3M melanoma; 78.7% in the assay with MDA-MB-231 breast; -43.1% (active) with RXF 393 renal; 24.6% in the assay with SF-268 CNS. In addition, the growth in the assay with SF-295 CNS is 53.2%; in the assay with UACC-257 melanoma, 58.6%; with M14 melanoma it was -63.4% (active); with HCT-15 colon it was 17.6%; in the assay on HT29 colon it was 14.3%; with SNB-75 CNS it was 65.1%. The growth in the assay on SNB-19 CNS was 105%; with U251 CNS, 32.8%; with PC-3 prostate, 8.78% (active); in the assay with SK-MEL-5 melanoma, -89% (active); in the assay on UACC-62 melanoma it was 27.7%; in the assay with LOX IMVI melanoma, -22.5% (active). The growth in the assay with SK-MEL-28 melanoma was 55.8%.

On to `Oc1ccc2c(=S)cc(-c3ccc(Br)cc3)oc2c1O`, for which the growth was 25.5% in the assay with DU-145 prostate; 20.7% in the assay on K-562 leukemia; 38.3% with MALME-3M melanoma; 3.73% (active) in the assay on MDA-MB-231 breast; 33.4% in the assay with RXF 393 renal; 9.4% (active) with SF-268 CNS. The growth was 100% in the assay on SF-295 CNS; 67.5% in the assay on UACC-257 melanoma; 12.3% with M14 melanoma; 8.03% (active) with HCT-15 colon; 63.9% with HT29 colon; 71.4% in the assay on SNB-75 CNS. Besides, the growth in the assay on SNB-19 CNS was 6.8% (active); in the assay on U251 CNS it was -7.83% (active); with PC-3 prostate, -2.05% (active); in the assay with SK-MEL-5 melanoma, 10.9%; in the assay on UACC-62 melanoma, 8.09% (active); in the assay on LOX IMVI melanoma, 1.22% (active). Moreover, in the assay with SK-MEL-28 melanoma, the growth is 51.4%.

As to `COc1ccc2nc3cc(Cl)ccc3c(N3CCN(c4nccc(Nc5ccccc5)n4)CC3)c2c1`, the growth in the assay with DU-145 prostate was 75.2%; in the assay on K-562 leukemia it was 41.5%; with MALME-3M melanoma it was 110%; in the assay with MDA-MB-231 breast, 70.2%; in the assay on RXF 393 renal it was 35%; with SF-268 CNS, 61.3%. Also, the growth in the assay with SF-295 CNS was 78.3%; in the assay on UACC-257 melanoma it was 82.2%; with M14 melanoma, 60.8%; in the assay on HCT-15 colon it was 33.8%; in the assay with HT29 colon, 54%; in the assay with SNB-75 CNS, 52.8%. For the same compound, the growth in the assay on SNB-19 CNS was 85.2%; in the assay with U251 CNS, 58.5%; with PC-3 prostate, 55.9%; in the assay on SK-MEL-5 melanoma, 80.4%; in the assay with UACC-62 melanoma it was 78.9%; in the assay with LOX IMVI melanoma it was 44.3%. In the assay with SK-MEL-28 melanoma, the growth is 83.5%.
